Results: PubChem BioAssay (NCATS)
Results filed as inconclusive are left out. Where a call stands in place of a potency, no number is given. Calls of active or inactive are those of the source. Calls follow the shape of the dose curve; as a rule, active = well fitted curve in the direction sought with a large enough effect; inconclusive = small, poorly fitted or top-dose-only effect, or another doubt; inactive = no such curve, though single readings can be large; an effect the other way counts as inactive or inconclusive.

Assays:
[1] = Quantitative High-Throughput drug screen in 47 multiple myeloma cell lines against the NCATS MIPE library collection: KHM11_PLB cell viability assay (AID 1918962); also: nearly all actives have a fitted effect of over 35% in size
Outline: (§1)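 Relative luminescence from CellTiter-Glo served as the viability signal, referenced to DMSO-treated (100%) and cell-free medium (0%) controls. Treatment lasted 48 hours at 37C with 500 cells per well.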

[2] = Quantitative High-Throughput drug screen in 47 multiple myeloma cell lines against the NCATS MIPE library collection: JIM1_ECACC cell viability assay (AID 1918964)
Outline: (§2)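 We plated 500 myeloma cells per well, pinned in MIPE 4.0 compounds, and incubated for 48 hours at 37C. ATP was then quantified with CellTiter-Glo, with DMSO and media-only wells defining 100% and 0%.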

[3] = Quantitative High-Throughput drug screen in 47 multiple myeloma cell lines against the NCATS MIPE library collection: INA6_PLB cell viability assay (AID 1918965; also: nearly all actives have a fitted effect of over 55% in size)
Outline: as §1

[4] = Quantitative High-Throughput drug screen in 47 multiple myeloma cell lines against the NCATS MIPE library collection: JJN3_DSMZ cell viability assay (AID 1918966; also: nearly all actives have a fitted effect of over 50% in size)
Outline: as §2

[5] = Quantitative High-Throughput drug screen in 47 multiple myeloma cell lines against the NCATS MIPE library collection: H1112_PLB cell viability assay (AID 1918967; also: nearly all actives have a fitted effect of over 30% in size)
Outline: as §2

[6] = Quantitative High-Throughput drug screen in 47 multiple myeloma cell lines against the NCATS MIPE library collection: KMS12BM_JCRB cell viability assay (AID 1918971); also: nearly all actives have a fitted effect of over 35% in size
Outline: (§3)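 Inhibition of cell viability is measured here. Each line was plated at 500 cells per well, treated with MIPE 4.0 drugs, kept 48 hours at 37C, then assayed for ATP content by CellTiter-Glo luminescence.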

[7] = Quantitative High-Throughput drug screen in 47 multiple myeloma cell lines against the NCATS MIPE library collection: KMS12PE_JCRB cell viability assay (AID 1918972); also: nearly all actives have a fitted effect of over 30% in size
Outline: as §1

[8] = Quantitative High-Throughput drug screen in 47 multiple myeloma cell lines against the NCATS MIPE library collection: KMS26_JCRB cell viability assay (AID 1918975); also: nearly all actives have a fitted effect of over 45% in size
Outline: as §3

[9] = Quantitative High-Throughput drug screen in 47 multiple myeloma cell lines against the NCATS MIPE library collection: MOLP8_DSMZ cell viability assay (AID 1918977); also: nearly all actives have a fitted effect of over 45% in size
Outline: (§4)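 Readout: median RLU from CellTiter-Glo after 5 min at room temperature. Preceding step was 48 h drug treatment of 500 cells/well at 37 °C, 5% CO2, with DMSO-only and media-only control wells.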

[10] = Quantitative High-Throughput drug screen in 47 multiple myeloma cell lines against the NCATS MIPE library collection: NCIH929_DSMZ cell viability assay (AID 1918978); also: nearly all actives have a fitted effect of over 35% in size
Outline: as §4

[11] = Quantitative High-Throughput drug screen in 47 multiple myeloma cell lines against the NCATS MIPE library collection: OCIMY1_PLB cell viability assay (AID 1918979); also: nearly all actives have a fitted effect of over 35% in size
Outline: as §4

[12] = Quantitative High-Throughput drug screen in 47 multiple myeloma cell lines against the NCATS MIPE library collection: MM1S_ATCC cell viability assay (AID 1918980); also: nearly all actives have a fitted effect of over 45% in size
Outline: as §4

[13] = Quantitative High-Throughput drug screen in 47 multiple myeloma cell lines against the NCATS MIPE library collection: LP1_DSMZ cell viability assay (AID 1918982); also: nearly all actives have a fitted effect of over 35% in size
Outline: as §4

[14] = Quantitative High-Throughput drug screen in 47 multiple myeloma cell lines against the NCATS MIPE library collection: JIM3_ECACC cell viability assay (AID 1918963; also: nearly all actives have a fitted effect of over 35% in size)
Outline: as §1

[15] = Quantitative High-Throughput drug screen in 47 multiple myeloma cell lines against the NCATS MIPE library collection: Karpas25_ECACC cell viability assay (AID 1918968; also: nearly all actives have a fitted effect of over 35% in size)
Outline: as §2

[16] = Quantitative High-Throughput drug screen in 47 multiple myeloma cell lines against the NCATS MIPE library collection: KMS27_JCRB cell viability assay (AID 1918970); also: nearly all actives have a fitted effect of over 30% in size
Outline: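 CellTiter-Glo luminescence after 48 h drug exposure at 37 °C; 500 cells/well, 1536-well format, pin-tool compound addition; DMSO = 100%, media-only = 0% viability.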

[17] = Quantitative High-Throughput drug screen in 47 multiple myeloma cell lines against the NCATS MIPE library collection: KMS20_JCRB cell viability assay (AID 1918973); also: nearly all actives have a fitted effect of over 45% in size
Outline: as §2

[18] = Quantitative High-Throughput drug screen in 47 multiple myeloma cell lines against the NCATS MIPE library collection: MMM1_PLB cell viability assay (AID 1918976); also: nearly all actives have a fitted effect of over 35% in size
Outline: as §4

[19] = Quantitative High-Throughput drug screen in 47 multiple myeloma cell lines against the NCATS MIPE library collection: MM1R_ATCC cell viability assay (AID 1918981); also: nearly all actives have a fitted effect of over 35% in size
Outline: as §4

[20] = Quantitative High-Throughput drug screen in 47 multiple myeloma cell lines against the NCATS MIPE library collection: KMS21BM_JCRB cell viability assay (AID 1918974); details: ATP luminescence, 48 h; viability: at 45.8 µM (top of the series)
Outline: as §2
Potency is read from the fitted curve at half-maximal effect.

Structure (SMILES)	Potency [1]	Potency [2]	Potency [3]	Potency [4]	Potency [5]	Potency [6]	Potency [7]	Potency [8]	Potency [9]	Potency [10]	Potency [11]	Potency [12]	Potency [13]	Potency [14]	Potency [15]	Potency [16]	Potency [17]	Potency [18]	Potency [19]	Potency [20]
CN(C)c1ccc(C(=C2C=CC(=[N+](C)C)C=C2)c2ccc(N(C)C)cc2)cc1	0.0166 µM (active)	0.105 µM (active)	0.0093 µM (active)	0.0187 µM (active)	0.0372 µM (active)	0.0662 µM (active)	0.0093 µM (active)	0.166 µM (active)	0.0526 µM (active)	0.0264 µM (active)	2.09 µM (active)	0.105 µM (active)	0.418 µM (active)	–	–	–	–	–	–	–
Cn1c(=O)c2c(ncn2CC(O)CO)n(C)c1=O (configuration not stated)	inactive	inactive	inactive	–	inactive	inactive	inactive	inactive	inactive	inactive	inactive	inactive	inactive	inactive	inactive	inactive	inactive	inactive	–	–
COC(c1ccccc1)(c1ccccc1)[C@H](Oc1nc(C)cc(C)n1)C(=O)O	inactive	inactive	–	–	inactive	–	inactive	inactive	–	inactive	inactive	–	–	inactive	–	inactive	–	–	–	–
CC(C)NCC(O)c1ccc(NS(C)(=O)=O)cc1 (configuration not stated)	inactive	–	–	–	–	inactive	inactive	–	–	inactive	inactive	7.43 µM (active)	inactive	inactive	–	inactive	inactive	2.09 µM (active)	inactive	–
CCn1cc(C(=O)O)c(=O)c2cc(F)c(N3CCNCC3)nc21	inactive	–	inactive	inactive	inactive	–	–	–	–	–	–	–	–	inactive	–	inactive	inactive	–	–	–
COc1cc2nc(N3CCCN(C)CC3)nc(NC3CCN(Cc4ccccc4)CC3)c2cc1OC	–	7.43 µM (active)	2.35 µM (active)	16.6 µM (active)	5.9 µM (active)	14.8 µM (active)	–	5.26 µM (active)	4.69 µM (active)	2.64 µM (active)	5.9 µM (active)	2.64 µM (active)	4.69 µM (active)	9.35 µM (active)	5.26 µM (active)	4.18 µM (active)	0.833 µM (active)	–	–	4.69 µM (active)
Oc1c(Cl)cc(Cl)c2cccnc12	26.4 µM (active)	8.33 µM (active)	16.6 µM (active)	8.33 µM (active)	–	4.69 µM (active)	–	14.8 µM (active)	11.8 µM (active)	10.5 µM (active)	18.7 µM (active)	7.43 µM (active)	26.4 µM (active)	9.35 µM (active)	9.35 µM (active)	16.6 µM (active)	11.8 µM (active)	–	11.8 µM (active)	–
CNCC[C@H](Oc1cccc2ccccc12)c1cccs1	5.26 µM (active)	–	7.43 µM (active)	–	–	18.7 µM (active)	–	7.43 µM (active)	18.7 µM (active)	1.87 µM (active)	18.7 µM (active)	2.35 µM (active)	18.7 µM (active)	5.26 µM (active)	–	23.5 µM (active)	–	–	–	–
Nc1nc(=S)c2[nH]cnc2[nH]1	4.18 µM (active)	–	0.469 µM (active)	4.69 µM (active)	14.8 µM (active)	5.9 µM (active)	–	6.62 µM (active)	3.32 µM (active)	1.32 µM (active)	8.33 µM (active)	3.72 µM (active)	7.43 µM (active)	9.35 µM (active)	–	inactive	1.32 µM (active)	–	–	–
O=C(O)c1cc(=O)[nH]c(=O)[nH]1	inactive	–	inactive	–	–	–	inactive	inactive	–	inactive	–	inactive	inactive	inactive	inactive	inactive	–	–	inactive	–
C[C@@H](NCCCc1cccc(C(F)(F)F)c1)c1cccc2ccccc12	inactive	–	–	–	–	inactive	18.7 µM (active)	inactive	inactive	inactive	inactive	–	inactive	13.2 µM (active)	inactive	inactive	inactive	–	inactive	–
COc1ncnc(NS(=O)(=O)c2ccc(N)cc2)c1OC	inactive	–	inactive	–	inactive	inactive	inactive	inactive	inactive	inactive	inactive	23.5 µM (active)	inactive	inactive	–	inactive	–	–	inactive	–
COCCCOc1cc(C[C@@H](C[C@H](N)[C@@H](O)C[C@H](C(=O)NCC(C)(C)C(N)=O)C(C)C)C(C)C)ccc1OC	inactive	–	–	–	–	–	inactive	inactive	–	inactive	–	0.0743 µM (active)	inactive	inactive	1.87 µM (active)	–	–	–	inactive	–
O=C(N[C@H](CO)[C@H](O)c1ccc([N+](=O)[O-])cc1)C(Cl)Cl	inactive	–	inactive	inactive	inactive	inactive	–	inactive	inactive	inactive	inactive	inactive	inactive	inactive	–	inactive	–	–	inactive	–
Cc1ccc(S(=O)(=O)N[C@@H](Cc2ccccc2)C(=O)CCl)cc1	16.6 µM (active)	–	5.9 µM (active)	18.7 µM (active)	16.6 µM (active)	18.7 µM (active)	16.6 µM (active)	18.7 µM (active)	14.8 µM (active)	10.5 µM (active)	23.5 µM (active)	11.8 µM (active)	20.9 µM (active)	13.2 µM (active)	9.35 µM (active)	13.2 µM (active)	–	–	–	14.8 µM (active)
